# Measured values taken from PubChem BioAssay (NCATS).
# “And” between values parts separate entries of the source, which are not always exact repeats. Identical values can stand only once. Results filed as inconclusive are left out. The source made the active and inactive calls. The call rests on the fitted dose curve; in most records, active means well fitted inhibition curve with a large enough effect; inconclusive means small, poorly fitted or top-dose-only effect; inactive means no such curve, though single readings can be large or run the other way.
# Assay: Confirmatory qHTS for small molecule stabilizers of the endoplasmic reticulum resident proteome: Secreted ER Calcium Modulated Protein (SERCaMP) assay (AID 1508628); further: nearly all actives have a fitted effect of over 40% in size
# Conditions: SERCaMP secreted luciferase ER calcium/proteostasis reporter; series mostly up to 76.3 µM
# Excerpt: Assay Provider: Brandon K. Harvey Ph.D.
# National Institute on Drug Abuse, National Institutes of Health, Baltimore, MD
# Endoplasmic reticulum (ER) dysregulation is associated with human pathologies including neurodegenerative, cardiovascular, muscular, and diabetic conditions. Maintenance of ER calcium is critical for functions of the ER and its depletion can lead to loss of ER resident proteins, in a process termed exodosis. Therapeutic compounds capable of attenuating the redistribution of ER proteins under pathological conditions may slow or stop disease progression. To identify such compounds, we performed a quantitative high-throughput screen (qHTS) using the SERCaMP assay, which monitors secretion of ER resident proteins triggered by calcium depletion.
# SERCaMP was initially developed as a reporter of ER calcium homeostasis using a Gaussia luciferase with a modified signal peptide and carboxy-terminus (GLuc-SERCaMP), modifications that confer secretion of the reporter in response to ER calcium depletion (Henderson et al., 2014). The assay was used to screen 9,501 compounds, including a collection of drugs approved by the FDA (US), EMA (EU), NHI (Japan), and HC (Canada) regulatory agencies (Huang et al., 2011). Since the SERCaMP reporter reflects the exodosis phenomenon (Trychta et al., 2018a), compounds identified in the screen have the potential to prevent exodosis by different mechanisms such as stabilizing ER calcium or augmenting ERS retrieval.
# 1. Henderson, M.J., Wires, E.S., Trychta, K.A., Richie, C.T., and Harvey, B.K. (2014). SERCaMP: a carboxy-terminal protein modification that enables monitoring of ER calcium homeostasis. Mol Biol Cell 25, 2828-2839.
# 2. Huang, R., Southall, N., Wang, Y., Yasgar, A., Shinn, P., Jadhav, A., Nguyen, D.T., and Austin, C.P. (2011). The NCGC pharmaceutical collection: a comprehensive resource of clinically approved drugs enabling repurposing and chemical genomics. Sci Transl Med 3, 80ps16.
# 3. Trychta, K.A., Back, S., Henderson, M.J., and Harvey, B.K. (2018a). KDEL Receptors Are Differentially Regulated to Maintain the ER Proteome under Calcium Deficiency. Cell Rep 25, 1829-1840 e1826.
# SEQUENCE No. (1, 2, 3, etc.); […] (e.g., Cells, Incubation, Reagent, etc.); VALUE and DESCRIPTION.
# 1; Reagent; 5 uL; 1000 SH-SY5Y cells per wells
# 3; Compound; 23 nL; Control inhibitor / compound library
# 5; Reagent; 100 nM; Thapsigargin
# 7; Reagent; 1 uL; 0.5x coelenterazine
# 8; Detection; Luminescence; ViewLux imaging system
# NOTES (numbers refer to sequence above)
# 1; SH-SY5Y human neuroblastoma cells stably expressing GLuc-SERCaMP (SH-SY5Y-GLuc-ASARTDL) cells were seeded in 1,536 well white tissue culture treated plates (Corning, Cat# 7464) in DMEM-high glucose-sodium pyruvate (ThermoFisher Scientific, Cat #10569) supplemented with 10% bovine growth serum (Hyclone), 10 U/ml penicillin (Gibco), 10 ug/ml streptomycin (Gibco), and 20 mM HEPES.
# 2; Assay plates were incubated for 5 hour at 37C in a humidified incubator containing 5% CO2.
# 3; qHTS libraries (23 nl, final concentrations of 1.53 uM, 7.67 uM, 38.3 uM) or controls (neutral control: DMSO, positive control: dantrolene) were added using a Kalypsis pin-tool Robotic System equipped with 1536 pinheads.
# 4; Cells were then incubated for 16 hours at 37C, 5% CO2.
# 5; Thapsigargin was added at 100 nM to deplete ER calcium stores.
# 6; Cells were incubated for 4 hour (37 °C, 5% CO2)
# 7; Gaussia luciferase in the medium was measured by adding 1 ul of 0.5x coelenterazine (final concentration 0.07x) prepared in Gaussia Luciferase Glow Assay Buffer (Pierce), without addition of the Cell Lysis Buffer Reagent.
# 8; Luminescence was measured using a ViewLux […] CCD imaging system (Perkin Elmer) equipped with clear filters. […] The same controls were also used for the calculation of the Z' factor, a measure of assay quality control, as previously described (Zhang et al., 1999). […]
# Potency means the concentration at half of the fitted maximal effect.
row,Structure (SMILES),Potency
1,OC(CCN1CCCCC1)(c1ccccc1)C1CCCCC1 (stereo not given),35.5 µM (active)
2,CCN(CC)CCCN(c1ccccc1)C1Cc2ccccc2C1,39.8 µM (active)
3,CN1C[C@H](C(=O)N[C@]2(C)O[C@@]3(O)[C@@H]4CCCN4C(=O)[C@H](Cc4ccccc4)N3C2=O)C[C@@H]2c3cccc4[nH]cc(c34)C[C@H]21,25.1 µM (active)
4,O=C(O)CN(CCN(CC(=O)O)CC(=O)O)CCN(CC(=O)O)CC(=O)O,inactive
5,CCC(=O)c1ccc2c(c1)N(CCCN(C)C)c1ccccc1S2,inactive
6,NC(=Nc1ccccc1)Nc1ccccc1,3.55 µM (active) and 5.62 µM (active) and 355 nM (active)
7,COC(=O)[C@@H](N)Cc1ccc(O)c(O)c1,35.5 µM (active)
8,COC(=O)[C@H]1[C@H]2C[C@@H]3c4[nH]c5cc(OC)ccc5c4CCN3C[C@H]2C[C@@H](OC(=O)c2cc(OC)c(OC)c(OC)c2)[C@@H]1OC,15.8 µM (active)
9,c1cc(CN2CCCCC2)cc(OCCCNc2nc3ccccc3s2)c1,12.6 µM (active)
10,CCc1cccc(N(C)C(N)=Nc2cccc3ccccc23)c1,15.8 µM (active)
